# According to publication PMC7862700, “An all-to-all approach to the identification of sequence-specific readers for epigenetic DNA modifications on cytosine”:
# Experiments:
# Assay in all cases: DAPPL (digital affinity profiling via proximity ligation, sequencing); 10 mM Tris-HCl pH 7.5, 50 mM NaCl, 1 mM DTT, 4% glycerol, room temperature, 30 min; GST-TFs on glutathione beads, 16-mer random dsDNA library, 0.1% formaldehyde crosslink after washing; high values mean tight binding
# Conditions in all cases: protein: recombinant; tags: N-terminal GST; dsDNA, one strand shown
# [1] = biological target: T1, FLI1 (Homo sapiens, UniProt Q01543 1-452)
# T1 sequence: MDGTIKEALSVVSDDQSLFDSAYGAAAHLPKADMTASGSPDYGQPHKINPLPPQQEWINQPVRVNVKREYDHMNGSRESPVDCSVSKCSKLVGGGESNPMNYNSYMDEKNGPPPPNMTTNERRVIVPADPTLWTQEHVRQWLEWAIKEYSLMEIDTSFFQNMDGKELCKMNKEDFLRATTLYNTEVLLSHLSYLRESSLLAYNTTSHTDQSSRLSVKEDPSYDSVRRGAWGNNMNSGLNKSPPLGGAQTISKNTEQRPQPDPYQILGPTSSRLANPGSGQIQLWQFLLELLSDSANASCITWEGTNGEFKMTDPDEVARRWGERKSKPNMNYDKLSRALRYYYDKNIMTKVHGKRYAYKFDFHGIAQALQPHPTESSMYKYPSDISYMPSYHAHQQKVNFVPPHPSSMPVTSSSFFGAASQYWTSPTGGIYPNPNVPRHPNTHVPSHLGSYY
# Summary of the method: (§1)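 Binding signal is defined as a hexamer's read frequency for one factor over its frequency for the tag-only sample. To obtain reads, GST-fused human transcription factors were expressed in yeast, captured on glutathione beads, barcoded with DNA and pooled with that sample. Pools met 200 nmole of a 16-mer random double-stranded DNA library in Tris/NaCl/DTT/glycerol buffer for 30 min at room temperature before washing, 0.1% formaldehyde crosslinking, proximity ligation (BsaI/T4 ligase, 1 h, 37 °C), PCR and Illumina NextSeq500 sequencing.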
# [2] = biological target: T2, ELK1 (Homo sapiens, UniProt P19419 1-428)
# T2 sequence: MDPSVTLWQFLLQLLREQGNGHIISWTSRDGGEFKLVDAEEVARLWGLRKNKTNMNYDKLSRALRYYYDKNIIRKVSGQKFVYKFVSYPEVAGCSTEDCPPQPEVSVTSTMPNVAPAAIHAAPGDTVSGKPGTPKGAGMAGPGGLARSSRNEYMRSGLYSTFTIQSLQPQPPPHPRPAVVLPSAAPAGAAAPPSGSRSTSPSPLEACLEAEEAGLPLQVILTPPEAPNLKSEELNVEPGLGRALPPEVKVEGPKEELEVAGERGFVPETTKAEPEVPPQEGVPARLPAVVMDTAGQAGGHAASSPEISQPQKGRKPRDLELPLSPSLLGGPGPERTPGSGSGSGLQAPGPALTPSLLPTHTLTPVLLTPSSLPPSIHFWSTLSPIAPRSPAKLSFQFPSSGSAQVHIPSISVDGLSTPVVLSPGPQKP
# Summary of the method: as §1
# [3] = biological target: T3, GABPA (Homo sapiens, UniProt Q06546 1-454)
# T3 sequence: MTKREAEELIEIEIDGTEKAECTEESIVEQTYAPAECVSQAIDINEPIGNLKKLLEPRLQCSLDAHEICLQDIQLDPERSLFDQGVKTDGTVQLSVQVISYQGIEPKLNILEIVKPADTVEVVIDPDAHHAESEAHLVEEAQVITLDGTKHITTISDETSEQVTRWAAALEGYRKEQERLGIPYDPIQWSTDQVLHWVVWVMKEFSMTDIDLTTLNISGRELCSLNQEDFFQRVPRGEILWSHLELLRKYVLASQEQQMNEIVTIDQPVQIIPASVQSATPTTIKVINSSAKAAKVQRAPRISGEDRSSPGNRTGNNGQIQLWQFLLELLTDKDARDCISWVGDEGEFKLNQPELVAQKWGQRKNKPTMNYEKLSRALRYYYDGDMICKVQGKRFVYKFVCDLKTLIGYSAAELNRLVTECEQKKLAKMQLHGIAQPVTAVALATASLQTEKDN
# Summary of the method: as §1
# [4] = biological target: T4, ERG (Homo sapiens, UniProt P11308 1-479)
# T4 sequence: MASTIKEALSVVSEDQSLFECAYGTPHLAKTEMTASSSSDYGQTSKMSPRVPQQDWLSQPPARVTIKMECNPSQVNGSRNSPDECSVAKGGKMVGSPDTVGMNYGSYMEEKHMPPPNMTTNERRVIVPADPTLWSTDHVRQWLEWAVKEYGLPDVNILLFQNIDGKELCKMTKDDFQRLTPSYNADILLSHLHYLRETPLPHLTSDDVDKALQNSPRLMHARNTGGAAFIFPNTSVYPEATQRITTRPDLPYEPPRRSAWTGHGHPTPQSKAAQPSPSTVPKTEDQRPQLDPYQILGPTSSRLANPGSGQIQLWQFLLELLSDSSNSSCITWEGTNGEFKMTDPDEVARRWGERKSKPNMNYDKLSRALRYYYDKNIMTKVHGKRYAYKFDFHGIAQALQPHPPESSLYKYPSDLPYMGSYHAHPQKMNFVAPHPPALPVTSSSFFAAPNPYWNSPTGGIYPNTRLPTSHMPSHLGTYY
# Summary of the method: as §1
# [5] = biological target: ELF1 (Homo sapiens, UniProt P32519 1-619)
# Summary of the method: as §1
# [6] = biological target: T5, EHF (Homo sapiens, UniProt Q9NZC4 1-300)
# T5 sequence: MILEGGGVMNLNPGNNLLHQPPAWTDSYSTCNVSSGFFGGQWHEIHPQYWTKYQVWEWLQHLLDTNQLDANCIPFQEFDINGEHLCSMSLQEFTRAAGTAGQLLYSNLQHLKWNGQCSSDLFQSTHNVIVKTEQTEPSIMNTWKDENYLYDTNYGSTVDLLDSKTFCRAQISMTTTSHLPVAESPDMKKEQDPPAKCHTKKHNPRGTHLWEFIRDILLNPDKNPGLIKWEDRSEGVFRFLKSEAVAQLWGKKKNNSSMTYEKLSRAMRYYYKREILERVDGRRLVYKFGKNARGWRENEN
# Summary of the method: as §1
# [7] = biological target: SPI1 (Homo sapiens, UniProt P17947 1-270)
# Summary of the method: as §1
# [8] = biological target: SPIB (Homo sapiens, UniProt Q01892 1-262)
# Summary of the method: as §1
# [9] = biological target: T6, ELK3 (Homo sapiens, UniProt P41970 1-407)
# T6 sequence: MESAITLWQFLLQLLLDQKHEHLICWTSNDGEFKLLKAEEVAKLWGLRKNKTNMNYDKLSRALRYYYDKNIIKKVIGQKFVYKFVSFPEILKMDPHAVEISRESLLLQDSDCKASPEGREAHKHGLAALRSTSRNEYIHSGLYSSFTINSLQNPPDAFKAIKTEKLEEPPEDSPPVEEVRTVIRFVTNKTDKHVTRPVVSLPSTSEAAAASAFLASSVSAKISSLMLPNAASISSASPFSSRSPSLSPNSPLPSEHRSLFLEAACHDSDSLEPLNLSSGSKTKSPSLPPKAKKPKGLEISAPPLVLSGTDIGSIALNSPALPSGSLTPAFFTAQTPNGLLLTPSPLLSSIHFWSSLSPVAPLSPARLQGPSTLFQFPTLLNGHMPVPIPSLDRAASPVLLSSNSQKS
# Summary of the method: as §1
# [10] = biological target: ETV5 (Homo sapiens, UniProt P41161 1-510)
# Summary of the method: as §1
# [11] = biological target: T7, SPIC (Homo sapiens, UniProt Q8N5J4 1-248)
# T7 sequence: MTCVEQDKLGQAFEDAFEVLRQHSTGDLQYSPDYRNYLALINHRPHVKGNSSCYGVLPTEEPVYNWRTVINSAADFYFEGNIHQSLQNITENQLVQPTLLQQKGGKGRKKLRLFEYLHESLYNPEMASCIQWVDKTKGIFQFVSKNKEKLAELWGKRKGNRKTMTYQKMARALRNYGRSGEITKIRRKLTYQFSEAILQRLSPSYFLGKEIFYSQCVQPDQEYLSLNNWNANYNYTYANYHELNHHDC
# Summary of the method: as §1
# [12] = biological target: ELF4 (Homo sapiens, UniProt Q99607 1-663)
# Summary of the method: as §1
# [13] = biological target: ETV1 (Homo sapiens, UniProt P50549 1-477)
# Summary of the method: as §1
# [14] = biological target: T8, ETS2 (Homo sapiens, UniProt P15036 1-469)
# T8 sequence: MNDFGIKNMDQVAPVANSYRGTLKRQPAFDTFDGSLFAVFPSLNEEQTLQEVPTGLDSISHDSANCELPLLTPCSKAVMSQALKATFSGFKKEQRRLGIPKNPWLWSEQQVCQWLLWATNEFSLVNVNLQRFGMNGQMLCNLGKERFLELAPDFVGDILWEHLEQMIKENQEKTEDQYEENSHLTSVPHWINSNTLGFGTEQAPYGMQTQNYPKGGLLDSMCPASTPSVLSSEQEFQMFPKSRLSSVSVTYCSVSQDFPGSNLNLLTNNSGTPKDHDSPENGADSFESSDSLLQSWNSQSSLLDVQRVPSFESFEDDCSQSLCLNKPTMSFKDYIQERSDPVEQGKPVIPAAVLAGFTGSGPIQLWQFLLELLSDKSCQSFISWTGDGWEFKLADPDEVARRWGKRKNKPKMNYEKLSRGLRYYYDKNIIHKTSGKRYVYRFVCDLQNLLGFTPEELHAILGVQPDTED
# Summary of the method: as §1
# [15] = biological target: T9, SPDEF (Homo sapiens, UniProt O95238 1-335)
# T9 sequence: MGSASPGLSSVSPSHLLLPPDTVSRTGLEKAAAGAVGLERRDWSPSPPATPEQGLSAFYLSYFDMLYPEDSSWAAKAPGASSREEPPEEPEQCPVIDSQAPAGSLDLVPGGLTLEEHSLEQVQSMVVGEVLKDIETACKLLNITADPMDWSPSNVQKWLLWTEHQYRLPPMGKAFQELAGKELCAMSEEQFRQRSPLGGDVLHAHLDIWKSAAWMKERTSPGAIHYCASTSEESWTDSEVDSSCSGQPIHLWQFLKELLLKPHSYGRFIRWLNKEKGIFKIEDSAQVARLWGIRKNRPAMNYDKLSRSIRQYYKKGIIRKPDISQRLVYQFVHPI
# Summary of the method: as §1
# [16] = biological target: T10, ETV3 (Homo sapiens, UniProt P41162-2 1-143)
# T10 sequence: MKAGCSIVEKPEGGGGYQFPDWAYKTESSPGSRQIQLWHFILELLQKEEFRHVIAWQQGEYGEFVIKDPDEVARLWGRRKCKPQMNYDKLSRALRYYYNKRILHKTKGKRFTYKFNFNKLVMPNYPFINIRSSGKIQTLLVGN
# Summary of the method: as §1
# [17] = biological target: ETV6 (Homo sapiens, UniProt P41212 1-452)
# Summary of the method: as §1
# ETV5, sequence (P41161 whole entry): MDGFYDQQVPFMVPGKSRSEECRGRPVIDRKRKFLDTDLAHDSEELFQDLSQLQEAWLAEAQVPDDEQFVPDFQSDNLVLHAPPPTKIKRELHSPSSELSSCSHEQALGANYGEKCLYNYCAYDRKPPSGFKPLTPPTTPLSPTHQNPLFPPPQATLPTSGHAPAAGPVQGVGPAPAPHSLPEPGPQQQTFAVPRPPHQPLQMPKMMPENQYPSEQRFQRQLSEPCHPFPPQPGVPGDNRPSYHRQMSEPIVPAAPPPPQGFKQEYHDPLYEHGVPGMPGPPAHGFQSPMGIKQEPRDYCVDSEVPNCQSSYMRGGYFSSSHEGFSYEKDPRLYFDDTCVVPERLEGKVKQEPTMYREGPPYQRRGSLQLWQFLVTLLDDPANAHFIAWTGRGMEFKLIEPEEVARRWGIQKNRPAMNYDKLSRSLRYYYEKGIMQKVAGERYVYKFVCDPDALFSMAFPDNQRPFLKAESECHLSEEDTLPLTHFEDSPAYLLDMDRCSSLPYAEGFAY
# ETV6, sequence (P41212 whole entry): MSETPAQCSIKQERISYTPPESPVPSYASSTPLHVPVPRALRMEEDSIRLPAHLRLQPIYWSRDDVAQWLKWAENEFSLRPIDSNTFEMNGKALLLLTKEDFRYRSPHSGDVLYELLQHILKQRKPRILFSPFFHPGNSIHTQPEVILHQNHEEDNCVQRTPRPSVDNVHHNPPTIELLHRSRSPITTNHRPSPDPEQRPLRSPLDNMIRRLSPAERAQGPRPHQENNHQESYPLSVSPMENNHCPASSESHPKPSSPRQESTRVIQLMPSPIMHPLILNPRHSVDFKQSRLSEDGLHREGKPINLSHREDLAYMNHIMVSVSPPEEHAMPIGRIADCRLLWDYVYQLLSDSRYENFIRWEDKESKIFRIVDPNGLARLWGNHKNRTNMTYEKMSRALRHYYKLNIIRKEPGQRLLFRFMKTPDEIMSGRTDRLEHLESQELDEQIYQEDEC
# SPIB, sequence (Q01892 whole entry): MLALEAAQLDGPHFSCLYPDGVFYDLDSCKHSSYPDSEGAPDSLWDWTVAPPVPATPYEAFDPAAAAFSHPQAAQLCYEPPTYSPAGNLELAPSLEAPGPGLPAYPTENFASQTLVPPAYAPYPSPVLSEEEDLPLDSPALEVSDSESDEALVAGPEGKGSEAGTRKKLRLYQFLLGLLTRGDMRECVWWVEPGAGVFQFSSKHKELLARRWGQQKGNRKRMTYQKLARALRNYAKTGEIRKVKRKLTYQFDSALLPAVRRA
# ELF4, sequence (Q99607 whole entry): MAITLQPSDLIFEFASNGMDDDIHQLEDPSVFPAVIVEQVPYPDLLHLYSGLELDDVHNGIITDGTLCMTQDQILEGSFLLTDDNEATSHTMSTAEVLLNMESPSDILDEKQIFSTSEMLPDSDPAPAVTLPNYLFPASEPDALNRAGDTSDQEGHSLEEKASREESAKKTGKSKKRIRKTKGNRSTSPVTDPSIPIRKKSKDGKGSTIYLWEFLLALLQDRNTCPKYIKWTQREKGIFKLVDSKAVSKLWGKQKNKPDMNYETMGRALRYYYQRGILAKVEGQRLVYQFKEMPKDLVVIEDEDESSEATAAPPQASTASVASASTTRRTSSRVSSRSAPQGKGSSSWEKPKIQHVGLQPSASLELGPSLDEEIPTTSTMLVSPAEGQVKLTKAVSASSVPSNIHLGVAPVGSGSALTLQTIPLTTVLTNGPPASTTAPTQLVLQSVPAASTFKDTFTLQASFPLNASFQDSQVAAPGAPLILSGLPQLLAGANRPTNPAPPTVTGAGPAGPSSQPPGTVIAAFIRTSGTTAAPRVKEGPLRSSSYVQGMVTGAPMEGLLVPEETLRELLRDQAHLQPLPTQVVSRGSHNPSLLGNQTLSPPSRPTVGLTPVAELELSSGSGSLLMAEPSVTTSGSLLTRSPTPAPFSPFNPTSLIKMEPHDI
# ETV1, sequence (P50549 whole entry): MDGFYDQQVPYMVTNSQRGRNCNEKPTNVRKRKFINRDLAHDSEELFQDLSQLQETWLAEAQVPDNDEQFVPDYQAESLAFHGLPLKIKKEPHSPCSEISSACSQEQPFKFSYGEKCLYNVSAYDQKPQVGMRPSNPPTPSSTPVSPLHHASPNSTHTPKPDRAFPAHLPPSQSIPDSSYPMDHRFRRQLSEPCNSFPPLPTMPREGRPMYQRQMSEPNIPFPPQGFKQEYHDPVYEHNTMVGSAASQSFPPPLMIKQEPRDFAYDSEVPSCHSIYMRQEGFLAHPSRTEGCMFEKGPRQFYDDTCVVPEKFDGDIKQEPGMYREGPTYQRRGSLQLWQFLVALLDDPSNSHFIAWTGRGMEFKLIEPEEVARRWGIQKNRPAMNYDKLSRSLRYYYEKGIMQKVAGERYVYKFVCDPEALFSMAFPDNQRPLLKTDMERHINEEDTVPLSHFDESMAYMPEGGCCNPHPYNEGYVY
# ELF1, sequence (P32519 whole entry): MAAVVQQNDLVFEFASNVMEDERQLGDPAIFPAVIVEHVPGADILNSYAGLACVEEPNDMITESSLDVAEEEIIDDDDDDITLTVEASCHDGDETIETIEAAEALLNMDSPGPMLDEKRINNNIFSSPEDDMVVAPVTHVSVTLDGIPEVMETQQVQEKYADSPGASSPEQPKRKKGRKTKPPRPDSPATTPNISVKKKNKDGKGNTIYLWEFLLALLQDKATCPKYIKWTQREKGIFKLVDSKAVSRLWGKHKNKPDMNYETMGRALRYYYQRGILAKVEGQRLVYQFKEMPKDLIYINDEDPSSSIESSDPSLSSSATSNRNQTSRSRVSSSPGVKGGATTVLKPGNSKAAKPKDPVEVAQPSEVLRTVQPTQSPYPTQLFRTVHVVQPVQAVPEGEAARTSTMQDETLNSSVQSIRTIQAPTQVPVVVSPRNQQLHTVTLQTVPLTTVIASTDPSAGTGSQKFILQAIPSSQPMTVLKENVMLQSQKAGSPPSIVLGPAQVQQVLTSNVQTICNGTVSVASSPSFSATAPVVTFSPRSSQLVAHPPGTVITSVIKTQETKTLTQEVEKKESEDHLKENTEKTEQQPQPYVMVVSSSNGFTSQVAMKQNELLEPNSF
sequence,measurement,setting,value
AGTGTC,binding signal,[1],"1.01 fold enrichment (6-mer frequency, TF over GST control)"
same,binding signal,[2],"1.07 fold enrichment (6-mer frequency, TF over GST control)"
same,binding signal,[3],"1.07 fold enrichment (6-mer frequency, TF over GST control)"
same,binding signal,[4],"1.08 fold enrichment (6-mer frequency, TF over GST control)"
same,binding signal,[5],"1.06 fold enrichment (6-mer frequency, TF over GST control)"
same,binding signal,[6],"1.14 fold enrichment (6-mer frequency, TF over GST control)"
same,binding signal,[7],"1.16 fold enrichment (6-mer frequency, TF over GST control)"
same,binding signal,[8],"1.01 fold enrichment (6-mer frequency, TF over GST control)"
same,binding signal,[9],"1.01 fold enrichment (6-mer frequency, TF over GST control)"
same,binding signal,[10],"1.06 fold enrichment (6-mer frequency, TF over GST control)"
same,binding signal,[11],"1.11 fold enrichment (6-mer frequency, TF over GST control)"
same,binding signal,[12],"1.07 fold enrichment (6-mer frequency, TF over GST control)"
same,binding signal,[13],"1.02 fold enrichment (6-mer frequency, TF over GST control)"
same,binding signal,[14],"1.09 fold enrichment (6-mer frequency, TF over GST control)"
same,binding signal,[15],"1.05 fold enrichment (6-mer frequency, TF over GST control)"
same,binding signal,[16],"1.07 fold enrichment (6-mer frequency, TF over GST control)"
same,binding signal,[17],"1.01 fold enrichment (6-mer frequency, TF over GST control)"
